# Where “and” joins values, the source holds several entries; their conditions need not be identical. Identical values can stand only once. Records with an inconclusive call do not appear. A call without a number means that no potency is given here. Unmarked numbers belong to inactive results. Calls of active or inactive are those of the source. Unless noted, the call rests on the fitted dose curve; in most records, active means well fitted curve in the direction sought with a large enough effect; inconclusive means small, poorly fitted or top-dose-only effect, or another doubt; inactive means no such curve, though single readings can be large; an effect the other way counts as inactive or inconclusive.
# Tests used:
# [1] = Primary qHTS for small molecule stabilizers of the endoplasmic reticulum resident proteome: Secreted ER Calcium Modulated Protein (SERCaMP) assay (AID 1508630); details: SH-SY5Y GLuc-SERCaMP (Gaussia luciferase released on ER calcium loss) secretion, thapsigargin, luminescence; series mostly up to 38.4 µM
# Summary of the method: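 The SH-SY5Y reporter protocol was run at 3 concentrations up to 38.3 uM (primary) or 11 concentrations (follow-up): 16 h compound, 100 nM thapsigargin for 4 h, then extracellular luciferase luminescence.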
# [2] = Primary qHTS for inhibitors of nuclear receptor binding SET domain protein 2 (NSD2) in an isogenic RCH-ACV NSD2 p.E1099K mutant (9B) (AID 1645876); details: RCH-ACV NSD2 E1099K (9B) viability, CellTiter-Glo, 72 h; series mostly up to 44.9 µM; further: nearly all actives have a fitted effect of over 70% in size; further: potency means the concentration at half of the fitted maximal effect
# [3] = Cell Viability qHTS for small molecule stabilizers of the endoplasmic reticulum resident proteome (AID 1508629); details: cell viability counter-screen, 100 nM thapsigargin for final 4 h;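 further: human SH-SY5Y neuroblastoma cells carrying the GLuc-SERCaMP reporter; compound exposure about 46 h in total before the viability read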
# [4] = Primary qHTS for inhibitors of nuclear receptor binding SET domain protein 2 (NSD2) in an RCH-ACV wild type WT cells (2C) (AID 1645877); details: RCH-ACV (leukaemia line) NSD2 WT (2C) viability, CellTiter-Glo, 72 h; series mostly up to 44.9 µM; further: nearly all actives have a fitted effect of over 70% in size; further: potency means the concentration at half of the fitted maximal effect
# [5] = molecular target: Cytochrome P450 2C9 (Homo sapiens) (UniProt P11712); assay: Cytochrome P450 family 2 subfamily C member 9 (CYP2C9) small molecule antagonists: luciferase biochemical (cell-free) qHTS assay (AID 1645842; active means well fitted curve in the direction sought with a large enough effect in the repeat runs; an effect the other way counts as inactive or inconclusive; further: potency means the concentration at half of the fitted maximal effect; nearly all actives have a fitted effect of over 55% in size); details: P450-Glo CYP2C9 enzyme assay, luciferin luminescence; series mostly up to 57.4 µM
# Chain of Cytochrome P450 2C9 (Homo sapiens) (P11712 whole entry, looked up): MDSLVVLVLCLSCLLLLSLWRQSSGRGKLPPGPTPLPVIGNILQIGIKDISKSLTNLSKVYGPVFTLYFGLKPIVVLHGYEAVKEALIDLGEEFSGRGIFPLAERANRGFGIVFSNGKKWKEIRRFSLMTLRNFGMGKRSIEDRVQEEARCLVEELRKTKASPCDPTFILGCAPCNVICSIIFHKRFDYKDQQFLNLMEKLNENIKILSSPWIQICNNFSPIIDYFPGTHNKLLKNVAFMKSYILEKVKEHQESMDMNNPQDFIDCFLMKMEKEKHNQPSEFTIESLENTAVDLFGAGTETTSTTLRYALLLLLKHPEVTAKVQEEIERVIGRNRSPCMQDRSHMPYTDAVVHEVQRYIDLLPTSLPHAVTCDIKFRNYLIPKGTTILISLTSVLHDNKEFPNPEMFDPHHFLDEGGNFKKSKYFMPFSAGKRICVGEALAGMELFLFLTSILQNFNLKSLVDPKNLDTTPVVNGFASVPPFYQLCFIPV
# Summary of the method: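 P450-Glo CYP2C9 system: proluciferin substrate with enzyme in mix containing 0.4% BSA, 10 min at room temperature, then NADPH regeneration solution added and incubated 1 h at 37C. Detection reagent stopped reaction; luminescence read after 20 min as RLU.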
# [6] = molecular target: Cytochrome P450 2D6 (Homo sapiens) (UniProt P10635); assay: Cytochrome P450 family 2 subfamily D member 6 (CYP2D6) small molecule antagonists: luciferase biochemical (cell-free) qHTS assay (AID 1645840; active means well fitted curve in the direction sought with a large enough effect in the repeat runs; an effect the other way counts as inactive or inconclusive; further: potency means the concentration at half of the fitted maximal effect; nearly all actives have a fitted effect of over 55% in size); details: P450-Glo CYP2D6 enzyme, luciferin luminescence, 1 h; series mostly up to 57.4 µM
# Chain of Cytochrome P450 2D6 (Homo sapiens) (P10635 whole entry, looked up): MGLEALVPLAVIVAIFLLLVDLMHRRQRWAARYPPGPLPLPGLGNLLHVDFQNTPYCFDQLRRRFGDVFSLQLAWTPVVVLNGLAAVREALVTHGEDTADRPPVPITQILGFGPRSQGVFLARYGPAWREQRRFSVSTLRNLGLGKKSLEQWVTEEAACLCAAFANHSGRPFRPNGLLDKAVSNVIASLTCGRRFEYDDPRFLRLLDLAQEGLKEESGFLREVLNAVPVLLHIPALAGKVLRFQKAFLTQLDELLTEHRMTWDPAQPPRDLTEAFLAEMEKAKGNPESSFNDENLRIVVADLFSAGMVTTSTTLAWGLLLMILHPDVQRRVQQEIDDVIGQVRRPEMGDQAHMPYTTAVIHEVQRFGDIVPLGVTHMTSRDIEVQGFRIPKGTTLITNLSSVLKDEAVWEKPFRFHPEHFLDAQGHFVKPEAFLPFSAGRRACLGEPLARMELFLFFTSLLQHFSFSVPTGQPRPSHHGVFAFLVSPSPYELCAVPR
# Summary of the method: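 P450-Glo CYP2D6 system: proluciferin substrate converted by enzyme to luciferin, read by luminescence proportional to activity. Enzyme-substrate mix with compound 10 min at room temperature, then NADPH regeneration 1 h before detection reagent.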
smiles,measurement,setting,value
C[N+]1(C)[C@@H]2CC(OC(=O)[C@H](CO)c3ccccc3)C[C@H]1[C@H]1O[C@@H]12 (some centres not stated),Potency,[1],inactive
COc1ccc(-c2cc(=O)c3c(O)cc(O)cc3o2)cc1O,Potency,[1],inactive
same,Potency,[2],11.8 µM (active)
CC[C@@H]1C=C(C)C[C@H](C)C[C@H](OC)[C@H]2O[C@@](O)(C(=O)C(=O)N3CCCC[C@@H]3C(=O)O[C@H](C(C)=C[C@@H]3CC[C@H](Cl)[C@H](OC)C3)[C@H](C)[C@@H](O)CC1=O)[C@H](C)C[C@H]2OC,Potency,[1],inactive
O=c1c(-c2ccc(O)cc2)coc2cc(O[C@@H]3O[C@H](CO)[C@H](O)[C@H](O)[C@H]3O)ccc12,Potency,[1],inactive
Nc1ncnc2c1ncn2[C@@H]1O[C@H](CO)C[C@@H]1O,max response,[3],15.2%
same,Potency,[1],inactive
NC(=O)c1cnc(-c2ccc(C3(N)CCC3)cc2)c(-c2ccccc2)c1,Potency,[1],inactive
same,Potency,[2],2.95 µM (active) and 459 nM (active)
same,Potency,[4],11.8 µM (active) and 916 nM (active)
CC1(C)CCC[C@@]2(C)[C@@H]1CC[C@@]1(C)OC(=O)C[C@H]21,Potency,[1],inactive
O=C(O)c1ccccc1C(=O)Nc1ccc(-c2ccccc2)cc1,Potency,[1],inactive
same,Potency,[2],inactive
same,Potency,[4],inactive
COc1ccc(-c2oc3c(CC=C(C)C)c(OC4O[C@H](CO)[C@@H](O)[C@H](O)[C@@H]4O)cc(O)c3c(=O)c2OC2O[C@@H](C)[C@H](O)[C@@H](O)[C@@H]2O)cc1 (some centres not stated),Potency,[1],inactive
Cc1ccccc1C(C(=O)NC1CCCCC1)N(C(=O)Cn1ccnc1C)c1cccc(F)c1 (configuration not stated),Potency,[2],inactive
same,Potency,[4],inactive
Cc1nc(N)sc1-c1ccnc(Nc2ccc(N3CCOCC3)cc2)n1,Potency,[5],6.01 µM (active)
same,Potency,[2],409 nM (active) and 590 nM (active)
CN1[C@@H]2CCC[C@@H]1CC(NC(=O)c1nn(C)c3ccccc13)C2 (some centres not stated),Potency,[1],inactive
CC(C(=O)O)c1ccc(-c2ccccc2)c(F)c1 (configuration not stated),Potency,[1],inactive
same,Potency,[2],inactive
same,Potency,[4],inactive
CCOC(=O)O[C@]1(C(=O)OCCl)CC[C@@H]2[C@H]3CCC4=CC(=O)C=C[C@]4(C)[C@@H]3[C@@H](O)C[C@@]21C,Potency,[1],inactive
CC(C)(Cc1ccc2ccccc2c1)NC[C@@H](O)COc1cccc(Cl)c1C#N,Potency,[1],inactive
same,Potency,[6],0.379 µM (active)
same,Potency,[5],2.68 µM (active)
same,Potency,[2],4.68 µM (active)
same,Potency,[4],6.61 µM (active)
CO[C@@H](C(=O)N1Cc2[nH]nc(NC(=O)c3ccc(N4CCN(C)CC4)cc3)c2C1)c1ccccc1,Potency,[1],inactive
same,Potency,[2],73.1 nM (active) and 118 nM (active)
same,Potency,[4],58 nM (active) and 52.5 nM (active)
Cc1cc(OCCCc2c(C(=O)O)n(Cc3cccnc3)c3c(-c4c(COc5ccc(N6CCN([S+](C)(=O)[O-])CC6)cc5)nn(C)c4C)cccc23)cc(C)c1Cl,Potency,[1],inactive
Oc1ccc(C2=Cc3ccc(O)cc3OC2)cc1,Potency,[1],inactive
same,Potency,[2],1.18 µM (active)
same,Potency,[4],1.32 µM (active)
OC[C@H]1O[C@@H](Oc2cc(O)cc(C=Cc3ccc(O)cc3)c2)[C@H](O)[C@@H](O)[C@H]1O,Potency,[1],inactive

# Source: PubChem BioAssay (NCATS)
